Data published in PubChem BioAssay (Tox21).
“And” between values parts separate entries of the source, which are not always exact repeats. Identical values can stand only once. Some structures have more than one record in an assay (separate samples or runs), and their calls can disagree. The source made the active and inactive calls. Unless noted, calls follow the shape of the dose curve; as a rule, active = well fitted curve in the direction sought with a large enough effect in the repeat runs; inconclusive = weak or mixed curves; inactive = no such curve, though single readings can be large; an effect the other way counts as inactive or inconclusive.

What was measured:
[1] = qHTS assay to identify small molecule antagonists of the thyroid receptor (TR) signaling pathway - cell viability counter screen (AID 743064); also: nearly all actives have a fitted effect of over 50% in size; also: potency is read from the fitted curve at half-maximal effect
In short: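 Compounds were tested on GH3.TRE-Luc cells in the presence of T3 at 1 nM final. Following 23.5 h at 37 °C, cell viability was quantified by CellTiter-Fluor.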

[2] = system: thyroid hormone receptor (rat, GH3 cells); assay: qHTS assay to identify small molecule agonists of the thyroid receptor (TR) signaling pathway (AID 743066; calls by dose curve)
[3] = qHTS assay to identify small molecule antagonists of the estrogen receptor alpha (ER-alpha) signaling pathway - cell viability counter screen (AID 743074; calls by dose curve; also: nearly all actives have a fitted effect of over 45% in size; also: potency is read from the fitted curve at half-maximal effect)
[4] = qHTS assay to identify small molecule antagonists of the estrogen receptor alpha (ER-alpha) signaling pathway using the BG1 cell line - cell viability counter screen (AID 743081);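 also: compound given together with 17beta-estradiol as the ER stimulus; nearly all actives have a fitted effect of over 45% in size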; also: potency is read from the fitted curve at half-maximal effect
[5] = biological target: Aromatase (Homo sapiens) (UniProt P11511); assay: qHTS assay to identify aromatase inhibitors (AID 743083); also: nearly all actives have a fitted effect of over 55% in size; also: potency is read from the fitted curve at half-maximal effect
[6] = qHTS assay to identify aromatase inhibitors - cell viability counter screen (AID 743084);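 also: cells stimulated with testosterone during compound exposure; nearly all actives have a fitted effect of over 55% in size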; also: potency is read from the fitted curve at half-maximal effect
[7] = biological target: Aryl hydrocarbon receptor (Homo sapiens) (UniProt P35869); assay: qHTS assay to identify small molecule that activate the aryl hydrocarbon receptor (AhR) signaling pathway (AID 743085); also: nearly all actives have a fitted effect of over 15% in size; also: potency is read from the fitted curve at half-maximal effect;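 as to activation: HG2L7.5c1 human HepG2 liver cells with stably integrated DRE-driven firefly reporter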
In short: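 24 h compound exposure, 37C, HepG2-derived HG2L7.5c1 cells with DRE-responsive luciferase. Readouts: fluorescence viability, then luminescence at room temperature after 30 min.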

[8] = qHTS assay for small molecule agonists of the antioxidant response element (ARE) signaling pathway - cell viability counter screen (AID 743203; calls by dose curve; also: nearly all actives have a fitted effect of over 55% in size; also: potency is read from the fitted curve at half-maximal effect)
In short: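 Parallel cytotoxicity read-out for the ARE-bla screen: HepG2 reporter cells, 16 hrs with compounds, then CellTiter-Glo luminescence.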

[9] = qHTS assay for small molecule activators of the heat shock response signaling pathway - cell viability counter screen (AID 743209); also: nearly all actives have a fitted effect of over 50% in size; also: potency is read from the fitted curve at half-maximal effect
In short: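 To flag cytotoxic compounds, HSE-bla HeLa cells plated at 1500 cells/well were dosed for 5 h at 37 C, followed by the reporter FRET read and then CellTiter-Glo, with luminescence recorded 30 min after reagent addition.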

[10] = biological target: Estrogen receptor (Homo sapiens) (UniProt P03372); assay: qHTS assay to identify small molecule agonists of the estrogen receptor alpha (ER-alpha) signaling pathway (AID 743075; calls by dose curve; also: potency is read from the fitted curve at half-maximal effect); conditions: HEK293 ER-alpha-UAS-bla, beta-lactamase FRET ratio, 18 h; activation: at 70.1 µM (top of the series)
[11] = qHTS assay to identify small molecule that activate the aryl hydrocarbon receptor (AhR) signaling pathway - cell viability counter screen (AID 743086); also: nearly all actives have a fitted effect of over 45% in size; also: potency is read from the fitted curve at half-maximal effect
In short: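 HepG2-AhR-luc (HG2L7.5c1) cells, 4000/well, were preincubated 5 h at 37C, exposed to compound in qHTS format for 24 hr at 37C, then given CellTiter-Fluor for 30 min; viability was read as fluorescence in the reporter wells.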

[12] = biological target: Peroxisome proliferator-activated receptor gamma (Homo sapiens) (UniProt P37231); assay: qHTS assay to identify small molecule agonists of the peroxisome proliferator-activated receptor gamma (PPARg) signaling pathway (AID 743094; active = well fitted activation curve with a large enough effect in the signal ratio in the repeat runs, not every such curve was filed as active; inconclusive = weak or mixed curves, or effect the other way; inactive = no such curve, though single readings can be large or run the other way; the % refers to the signal ratio; also: potency is read from the fitted curve at half-maximal effect)
In short: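 Fluorescence-based beta-lactamase readout in HEK293H PPARg UAS-bla cells after 17 h compound exposure (37C) and 1 h B/G FRET substrate incubation at room temperature.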

[13] = qHTS assay to identify small molecule antagonists of the peroxisome proliferator-activated receptor gamma (PPARg) signaling pathway - cell viability counter screen (AID 743194); also: nearly all actives have a fitted effect of over 55% in size; also: potency is read from the fitted curve at half-maximal effect
In short: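 PPARg-UAS-bla HEK293H cells were plated, rested 5 h at 37 C, then treated with compounds plus rosiglitazone (50 nM final) for 17 h at 37 C; viability was then read by CellTiter-Glo luminescence after 30 min at room temperature.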

[14] = qHTS assay for small molecule agonists of the antioxidant response element (ARE) signaling pathway (AID 743202; active = well fitted activation curve with a large enough effect in the signal ratio in the repeat runs, not every such curve was filed as active; inconclusive = weak or mixed curves, or effect the other way; inactive = no such curve, though single readings can be large or run the other way; the % refers to the signal ratio; also: potency is read from the fitted curve at half-maximal effect)
In short: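 Steps: seed ARE-bla HepG2 cells (2,000/well); incubate 5 h at 37 C; add compounds by pin tool; incubate 16 h at 37 C; add FRET substrate; read fluorescence after 2 h at RT.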

[15] = qHTS assay for small molecule activators of the heat shock response signaling pathway (AID 743210; active = well fitted activation curve with a large enough effect in the signal ratio in the repeat runs, with a control signal flat, not every such curve was filed as active; inconclusive = weak or mixed curves; the % refers to the signal ratio;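 also: HeLa cells with beta-lactamase reporter driven by heat shock elements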)
In short: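 Activation of heat shock element-controlled beta-lactamase expression is measured in HeLa cells by LiveBLAzer FRET fluorescence, with compound exposure lasting 5 h at 37 C and substrate loading 2.5 h at room temperature.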

[16] = biological target: Peroxisome proliferator-activated receptor gamma (Homo sapiens) (UniProt P37231); assay: qHTS assay to identify small molecule antagonists of the peroxisome proliferator-activated receptor gamma (PPARg) signaling pathway (AID 743191; calls by dose curve; also: nearly all actives have a fitted effect of over 30% in size; also: potency is read from the fitted curve at half-maximal effect)
In short: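 GeneBLAzer PPARg UAS-bla HEK293H cells carrying a UAS-driven beta-lactamase reporter were plated at 3000 cells/well, preincubated 5 h at 37C, then given compound for 17 h at 37C; LiveBLAzer B/G FRET substrate was read after 1 h at room temperature.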

[17] = biological target: Estrogen receptor (Homo sapiens) (UniProt P03372); assay: qHTS assay to identify small molecule agonists of the estrogen receptor alpha (ER-alpha) signaling pathway using the BG1 cell line (AID 743079); conditions: BG1Luc4E2 cells, ERE-luciferase agonist, 22 h; also: nearly all actives have a fitted effect of over 20% in size
[18] = qHTS assay to identify small molecule antagonists of the estrogen receptor alpha (ER-alpha) signaling pathway using the BG1 cell line (AID 743080; calls by dose curve;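 also: BG1 cells stimulated with 17beta-estradiol alongside compound; nearly all actives have a fitted effect of over 25% in size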)
In short: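 Luminescence from a 4×ERE-luciferase reporter in BG1-Luc-4E2 cells served as read-out. Cells, pre-cultured 5 days in stripped-serum phenol-red-free medium, were exposed to compound with 17beta-estradiol co-stimulation for 21.5 h at 37 C.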

[19] = biological target: Estrogen receptor (Homo sapiens) (UniProt P03372); assay: qHTS assay to identify small molecule antagonists of the estrogen receptor alpha (ER-alpha) signaling pathway (AID 743069; active = well fitted curve in the direction sought with a large enough effect in the signal ratio in the repeat runs, not every such curve was filed as active; inconclusive = weak or mixed curves, or effect the other way; inactive = no such curve, though single readings can be large or run the other way; the % refers to the signal ratio)
In short: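 Screening used a UAS-driven beta-lactamase reporter integrated into HEK293 cells expressing ER-alpha, stimulated with 17beta-estradiol alongside test compounds over 18 hr at 37C; signal came from LiveBLAzer B/G FRET fluorescence.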
% is scaled to controls: 0 for no effect and ±100 for the full control effect.

Chain of Aryl hydrocarbon receptor (Homo sapiens) (P35869 whole entry, looked up): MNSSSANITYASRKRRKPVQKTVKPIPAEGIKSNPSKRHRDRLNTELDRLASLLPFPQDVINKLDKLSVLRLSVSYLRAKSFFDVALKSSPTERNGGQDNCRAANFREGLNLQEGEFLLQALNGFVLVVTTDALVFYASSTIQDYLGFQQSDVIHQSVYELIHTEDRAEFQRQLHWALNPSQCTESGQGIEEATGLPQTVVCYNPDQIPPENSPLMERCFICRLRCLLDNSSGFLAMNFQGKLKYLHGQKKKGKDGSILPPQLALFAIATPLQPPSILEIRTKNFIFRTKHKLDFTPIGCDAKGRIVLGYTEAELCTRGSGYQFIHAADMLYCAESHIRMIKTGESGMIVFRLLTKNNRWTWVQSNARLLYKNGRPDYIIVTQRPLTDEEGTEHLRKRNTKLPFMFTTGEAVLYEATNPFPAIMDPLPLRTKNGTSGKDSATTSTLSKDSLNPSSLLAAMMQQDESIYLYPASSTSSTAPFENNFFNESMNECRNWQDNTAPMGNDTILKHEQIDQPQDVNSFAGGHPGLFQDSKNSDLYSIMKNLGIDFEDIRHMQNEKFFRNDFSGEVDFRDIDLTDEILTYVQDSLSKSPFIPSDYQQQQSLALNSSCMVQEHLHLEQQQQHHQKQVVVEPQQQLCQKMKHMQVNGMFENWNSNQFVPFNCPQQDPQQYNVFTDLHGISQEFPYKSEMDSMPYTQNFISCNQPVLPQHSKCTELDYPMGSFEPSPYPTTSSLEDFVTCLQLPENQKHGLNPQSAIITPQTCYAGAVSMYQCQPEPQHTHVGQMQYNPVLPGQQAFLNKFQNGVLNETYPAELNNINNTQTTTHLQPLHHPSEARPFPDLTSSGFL
Chain of Estrogen receptor (Homo sapiens) (P03372 whole entry, looked up): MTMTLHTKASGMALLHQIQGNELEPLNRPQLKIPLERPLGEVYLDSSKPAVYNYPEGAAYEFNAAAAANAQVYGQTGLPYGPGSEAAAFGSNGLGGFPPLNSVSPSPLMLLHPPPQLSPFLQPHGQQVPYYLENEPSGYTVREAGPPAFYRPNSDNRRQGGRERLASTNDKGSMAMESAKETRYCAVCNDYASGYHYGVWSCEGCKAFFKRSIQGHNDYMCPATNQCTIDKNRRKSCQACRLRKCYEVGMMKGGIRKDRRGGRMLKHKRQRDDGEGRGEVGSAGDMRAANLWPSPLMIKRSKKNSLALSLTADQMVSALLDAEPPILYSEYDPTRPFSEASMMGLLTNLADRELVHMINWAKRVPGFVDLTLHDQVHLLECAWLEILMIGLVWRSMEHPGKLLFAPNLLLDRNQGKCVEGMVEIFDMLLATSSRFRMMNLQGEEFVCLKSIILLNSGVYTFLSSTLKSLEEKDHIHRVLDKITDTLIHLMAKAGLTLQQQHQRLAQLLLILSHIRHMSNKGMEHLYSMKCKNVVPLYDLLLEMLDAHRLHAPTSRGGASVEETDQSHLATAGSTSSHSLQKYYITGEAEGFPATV
Chain of Peroxisome proliferator-activated receptor gamma (Homo sapiens) (P37231 whole entry, looked up): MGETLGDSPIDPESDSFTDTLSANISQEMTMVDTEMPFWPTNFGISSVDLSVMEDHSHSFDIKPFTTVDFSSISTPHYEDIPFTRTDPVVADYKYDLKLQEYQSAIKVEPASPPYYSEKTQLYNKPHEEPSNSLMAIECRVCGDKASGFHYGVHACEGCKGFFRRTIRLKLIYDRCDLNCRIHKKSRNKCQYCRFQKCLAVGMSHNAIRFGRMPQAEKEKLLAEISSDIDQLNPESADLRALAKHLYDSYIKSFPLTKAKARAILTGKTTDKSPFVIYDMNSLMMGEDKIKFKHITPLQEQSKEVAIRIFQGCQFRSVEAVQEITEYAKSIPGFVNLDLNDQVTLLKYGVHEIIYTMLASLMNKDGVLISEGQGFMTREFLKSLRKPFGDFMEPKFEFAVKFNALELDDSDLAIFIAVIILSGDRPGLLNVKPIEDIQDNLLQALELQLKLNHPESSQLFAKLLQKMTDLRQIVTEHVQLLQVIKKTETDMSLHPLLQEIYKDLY
Chain of Aromatase (Homo sapiens) (P11511 whole entry, looked up): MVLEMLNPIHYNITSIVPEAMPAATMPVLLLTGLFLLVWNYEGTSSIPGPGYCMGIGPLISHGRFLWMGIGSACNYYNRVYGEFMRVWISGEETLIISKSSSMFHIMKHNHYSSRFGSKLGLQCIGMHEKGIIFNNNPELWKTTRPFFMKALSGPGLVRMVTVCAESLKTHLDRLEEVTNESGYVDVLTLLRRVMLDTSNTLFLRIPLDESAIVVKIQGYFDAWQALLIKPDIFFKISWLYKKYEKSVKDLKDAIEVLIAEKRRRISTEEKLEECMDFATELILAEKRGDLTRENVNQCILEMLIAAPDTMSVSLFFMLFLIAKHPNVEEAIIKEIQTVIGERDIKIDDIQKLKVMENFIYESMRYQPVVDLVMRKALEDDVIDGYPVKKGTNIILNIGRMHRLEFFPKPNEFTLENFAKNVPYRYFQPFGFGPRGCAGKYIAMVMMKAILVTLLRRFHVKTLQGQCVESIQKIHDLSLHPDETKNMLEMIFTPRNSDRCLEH

CC1=C(/C=C/C(C)=C/C=C/C(C)=C/C=O)C(C)(C)CCC1
active: Potency [1] 7.65 µM | Potency [3] 54.6 µM | Potency [4] 60.8 µM | Potency [5] 15.3 µM | Potency [6] 30.5 µM | Potency [8] 60.8 µM | Potency [9] 34.5 µM
inactive: Potency [2] | Potency [7]

C[C@@H](NCCCc1cccc(C(F)(F)F)c1)c1cccc2ccccc12
active: Potency [1] 7.5 µM | Potency [3] 23.9 µM | Potency [5] 13.3 µM | Potency [6] 21.1 µM
inactive: Potency [7]

Cc1nc(-c2ccc3c(c2)CCN(CCC2CCC(NC(=O)/C=C/c4ccc(F)cc4)CC2)CC3)no1 (centres undefined)
active: Potency [1] 10.9 µM | Potency [10] 9.79 µM [inconclusive] | Potency [12] 24.6 µM
inactive: Potency [2] | Potency [3] | Potency [4] | Potency [5] | Potency [6] | Potency [7] | Potency [11] | Potency [13] | Potency [9]

c1cc(C(c2ccc(OCC3CO3)cc2)c2ccc(OCC3CO3)cc2)ccc1OCC1CO1 (centres undefined)
inactive: Potency [3] | Potency [10] | Potency [4] | Potency [7] | Potency [9]
active: Potency [1] 17.2 µM | Potency [5] 68.6 µM | Potency [6] 54.5 µM | Potency [13] 21.9 µM

Oc1ccc2c(c1)-c1ccccc1C2
active: Potency [7] 15.4 µM | Potency [14] 4.86 µM
inactive: Potency [1] | Potency [2] | Potency [3] | Potency [4] | Potency [6] | Potency [11] | Potency [12] | Potency [13] | Potency [9] | Potency [15]

CC1(C)CCC(C)(C)c2cc(C(=O)Nc3ccc(C(=O)O)cc3)ccc21
active: Potency [1] 68.6 µM
inactive: Potency [3] | Potency [10] | Potency [4] | Potency [5] | Potency [7] | Potency [16] | Potency [13] | Potency [14] | Potency [8]

NC(=NCCCCCCN=C(N)/N=C(\N)Nc1ccc(Cl)cc1)/N=C(\N)Nc1ccc(Cl)cc1
active: Potency [1] 8.56 µM [middle of 5 runs] | Potency [3] 25 µM [middle of 4 runs] | Potency [5] 24.1 µM [middle of 4 runs]
inactive and 68.2 µM (active): Potency [4]
inactive: Potency [2] | Potency [7] | Potency [11] | Potency [12]

O=C1Cc2cc(CCN3CCN(c4nsc5ccccc45)CC3)c(Cl)cc2N1
inactive and 16.8 µM (active): Potency [1]
inactive and 26.6 µM (active): Potency [6]
inactive: Potency [3] | Potency [10] | activation ([17]; at 70.3 µM (top of the series)) 1.77% and -23.7% | Potency [18] | Potency [4] | Potency [5] | Potency [11] | Potency [12] | Potency [9]
15 µM (active) and inactive: Potency [7]

O=C(OC[C@H]1O[C@@H](OC(=O)c2cc(O)c(O)c(OC(=O)c3cc(O)c(O)c(O)c3)c2)[C@H](OC(=O)c2cc(O)c(O)c(OC(=O)c3cc(O)c(O)c(O)c3)c2)[C@@H](OC(=O)c2cc(O)c(O)c(OC(=O)c3cc(O)c(O)c(O)c3)c2)[C@@H]1OC(=O)c1cc(O)c(O)c(OC(=O)c2cc(O)c(O)c(O)c2)c1)c1cc(O)c(O)c(OC(=O)c2cc(O)c(O)c(O)c2)c1
inactive: Potency [2] | Potency [7]
active: Potency [1] 3.35 µM and 16.5 µM | Potency [3] 6.74 µM | Potency [4] 21.1 µM | Potency [6] 18.8 µM | Potency [11] 21.1 µM and 16.5 µM

Cc1[nH]cnc1C[C@H]1CCc2c(C)c3ccccc3n2C1=O
active: Potency [1] 13.3 µM | Potency [8] 53.1 µM
inactive: Potency [3] | Potency [4] | Potency [5] | Potency [6] | Potency [7] | Potency [11] | Potency [9]

O=c1cc(-c2ccc(O)cc2)oc2cc(O)cc(O)c12
inactive: Potency [2] | Potency [8] | Potency [15]
active: Potency [1] 55.2 µM | Potency [16] 21.9 µM | Potency [9] 12.3 µM

C=C(C)C(=O)OCC[N+](C)(C)C
active: Potency [1] 60.9 µM | Potency [16] 2.18 µM
inactive: Potency [2] | Potency [3] | Potency [4] | Potency [5] | Potency [6] | Potency [7] | Potency [11] | Potency [12] | Potency [13] | Potency [8] | Potency [9] | Potency [15]

CCCCC(CC)COC(=O)c1ccccc1C(=O)O (centres undefined)
inactive: Potency [1] | Potency [2] | Potency [11] | Potency [13] | Potency [8]

CCCCCCCCCCCCCCCC[N+](C)(C)CCN(Cc1ccc(OC)cc1)c1ncccn1
inactive: Potency [19] | Potency [10] | activation ([17]; at 32.5 µM (top of the series)) -16.9% | Potency [4] | Potency [6] | Potency [7] | Potency [11] | Potency [12]
active: Potency [1] 11.4 µM | Potency [5] 12.7 µM | Potency [13] 26.6 µM
